Data on 24 compounds can be found in PubChem BioAssay (NCATS).

Where “and” joins values, the source holds several entries; their conditions need not be identical. Equal values may be shown once. Inconclusive results are not listed. Values without a mark were called inactive. Calls of active or inactive are those of the source. The call rests on the fitted dose curve; in most records, active means well fitted curve in the direction sought with a large enough effect; inconclusive means small, poorly fitted or top-dose-only effect, or another doubt; inactive means no such curve, though single readings can be large; an effect the other way counts as inactive or inconclusive.

Assay [1] in a line: Viability qHTS for spleen associated tyrosine kinase inhibitor (SYKi) naive MV4-11 cells (AID 1963823). Further: nearly all actives have a fitted effect of over 40% in size. The method, boiled down: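 Viability of MV4-11 AML cells lacking prior SYK inhibitor exposure is scored by CellTiter-Glo luminescence following 72 hr compound incubation at 37 C, 5% CO2, seeded at 500 cells per well.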
In general terms: In qHTS, concentration-response curves come from the screen itself.

Assay [2] is described as follows: Viability qHTS for spleen associated tyrosine kinase inhibitor (SYKi) drug resistant MV4-11 cells (AID 1963824). Further: nearly all actives have a fitted effect of over 35% in size. In short, it runs like this:
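SYK-inhibitor-resistant MV4-11 AML cells were seeded at 500 per well onto compound and cultured 72 hours (37 °C, 5% CO2). CellTiter-Glo was then added, and after 10 min at room temperature, luminescence gave viability.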

Assay [3] can be described thus: Cellular viability qHTS for adrenocortical cancer (ACC) cell line SW-13 (AID 1963989). Further: nearly all actives have a fitted effect of over 65% in size.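 On activity (max response): cells grown in serum-free medium with ITS supplement; on the % scale 0 is the no-effect control and ±100 the full control effect.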 The note with it: SW-13 ACC cells viability, CellTiter-Glo, 48 h; activity (max response): active compounds read low. In short, it runs like this:
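Here, serum-free SW-13 cultures were dosed up to 46 uM. Following 48 h, ATP-dependent luminescence (CellTiter-Glo) reported viable cells, and logistic modeling produced IC50 values.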

Assay [4] can be described thus: Cellular viability qHTS for adrenocortical cancer (ACC) cell line NCI-H295R (AID 1963990). Further: nearly all actives have a fitted effect of over 60% in size. In short, it runs like this: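 Viability of NCI-H295R after 48 h of treatment (final up to 46 uM) measured through cellular ATP luminescence.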
Potency means the concentration at half of the fitted maximal effect.

For the compound `CN1CCN(C2CCC(n3cc(-c4ccc(Oc5ccccc5)cc4)c4c(N)ncnc43)CC2)CC1` (stereo unspecified), the Potency in assay [1] was 0.0231 µM (active); in assay [2], 58 nM (active) and 74.2 nM (active); in assay [3], 1580 nM (active); in assay [4] it was 7080 nM (active).

Take `CO[C@H]1/C=C/O[C@@]2(C)Oc3c(C)c(O)c4c(O)c(c5c(c4c3C2=O)=NC2(CCN(CC(C)C)CC2)N=5)NC(=O)/C(C)=C/C=C/[C@H](C)[C@H](O)[C@@H](C)[C@@H](O)[C@@H](C)[C@H](OC(C)=O)[C@@H]1C`: the Potency in assay [1] and in assay [2] was 18.6 µM (active) throughout. The activity (max response) in assay [3] is -11.1%. For the same compound, the Potency entry in assay [4] was “inactive”.

Take `CC[C@]12C=CCN3CC[C@@]4(c5cc([C@@]6(C(=O)OC)CC7C[C@@H](C(C)(F)F)CN(Cc8c6[nH]c6ccccc86)C7)c(OC)cc5N(C)[C@H]4[C@@](O)(C(=O)OC)[C@@H]1OC(C)=O)[C@@H]32` (stereo partly specified): the Potency in assay [1] is 0.0934 µM (active); in assay [2], 0.105 µM (active); in assay [3] it was 282 nM (active); in assay [4], 708 nM (active).

In the case of `CO[C@@H](C)Cn1c(=O)n(C)c2cnc3ccc(-c4cncc(C(C)(C)O)c4)cc3c21`, the Potency in assay [1] is 0.082 µM (active); in assay [2], 0.332 µM (active); in assay [3] it was 3550 nM (active); in assay [4], 891 nM (active).

With `Cc1cc2c(C(C)C)c(O)c(O)c(C=O)c2c(O)c1-c1c(C)cc2c(C(C)C)c(O)c(O)c(C=O)c2c1O`, the Potency in assay [1] is 6.61 µM (active); in assay [2] it was 4.68 µM (active); in assay [3], 10000 nM (active); in assay [4], 8200 nM (active).

Consider `C[C@H](CCC(=O)O)[C@H]1CC[C@H]2[C@@H]3[C@@H](O)C[C@@H]4C[C@H](O)CC[C@]4(C)[C@H]3CC[C@]12C`, for which the Potency entry in assay [1], in assay [2] and in assay [4] was “inactive” each time. Further, the activity (max response) in assay [3] was -9.5%.

Consider `Nc1cc(-c2ccncc2)c[nH]c1=O`, for which the Potency result in assay [1], in assay [2] and in assay [4] was “inactive” in each case. Moreover, the activity (max response) in assay [3] is 2.68%.

`C[C@]12C[C@H](O)[C@H]3[C@@H](CCC4=CC(=O)CC[C@@]43C)[C@@H]1CC[C@@H]2C(=O)CO`: the Potency result in assay [1], in assay [2] and in assay [4] was “inactive” each time. Further, the activity (max response) in assay [3] was 4.71%.

For the compound `CCS(=O)(=O)N1CCC([C@@H](C)n2c(C)c(C(=O)NCc3c(OC)cc(C)[nH]c3=O)c3ccccc32)CC1`, the Potency entry in assay [1], in assay [2] and in assay [4] was “inactive” each time. Moreover, in assay [3], the activity (max response) is 8.68%.

As for `O=C(NO)c1cnc(N2C[C@H]3C[C@@H]2CN3c2cc(C(F)(F)F)ccn2)nc1`, the Potency in assay [1] is 2.35 µM (active); in assay [2], 2.35 µM (active); in assay [3] it was 10000 nM (active); in assay [4], 2820 nM (active).

In the case of `CSc1ccc(C(=O)/C=C/c2cc(C)c(OC(C)(C)C(=O)O)c(C)c2)cc1`, the Potency was 3.03 µM (active) in assay [1], 4.28 µM (active) in assay [2], 35500 nM (active) in assay [3] and 39800 nM (active) in assay [4].

As for `C[C@@H](C(=O)Nc1ccc(Cl)cc1)C1CCC(c2ccnc3ccc(F)cc23)CC1` (stereo partly specified), the Potency is 18.6 µM (active) in assay [1], 14.8 µM (active) in assay [2], 25100 nM (active) in assay [3] and 25100 nM (active) in assay [4].

With `Cc1c(F)ccc(C(=O)Nc2cc([N+](=O)[O-])ccc2N2CCN(C)CC2)c1Cl`, the values for the Potency in assay [1] and in assay [2] were 1.32 µM (active) and 2.91 µM (active), respectively. For the same compound, the activity (max response) in assay [3] is -19.1%. For the same compound, the Potency entry in assay [4] was “inactive”.

Consider `c1ccc(-c2ccc(CNc3nc(-c4ccccn4)nnc3-c3ccccc3)cc2)cc1`, for which the Potency in assay [1] is 0.92 µM (active); in assay [2], 1.03 µM (active); in assay [3] it was 11200 nM (active); in assay [4] it was 17800 nM (active).

Consider `Nc1ccc(S(=O)(=O)Nc2cnc3ccccc3n2)cc1`, for which the Potency result in assay [1], in assay [2] and in assay [4] was “inactive” each time. For the same compound, the activity (max response) in assay [3] is 8.58%.

As to `O=Cc1ccc(O)c(O)c1O`, the Potency result in assay [1] and in assay [2] was “inactive” throughout. Also, the activity (max response) in assay [3] was -7.42%. Besides, the Potency in assay [4] was 18400 nM (active).

Consider `C(=C\c1ccccc1)/CN1CCN(C(c2ccccc2)c2ccccc2)CC1`, for which the Potency result in assay [1], in assay [2] and in assay [4] was “inactive” throughout. For the same compound, the activity (max response) in assay [3] is -1.91%.

Turning to `O=C(CO)[C@@H](O)[C@H](O)[C@@H](O)CO`, the Potency entry in assay [1], in assay [2] and in assay [4] was “inactive” throughout. Moreover, the activity (max response) in assay [3] is 0.0107%.

With `CCOC(=O)c1cc(=O)c2c(OCC(COc3cccc4oc(C(=O)OCC)cc(=O)c34)OC(=O)[C@@H](N)CCCCN)cccc2o1`, the Potency result in assay [1], in assay [2] and in assay [4] was “inactive” each time. Moreover, the activity (max response) in assay [3] was 4.59%.

On to `O=C(NCc1ccc(S(=O)(=O)c2cccc(C(F)(F)F)c2)cc1)c1cnc2[nH]ncc2c1`, for which the Potency was 0.0118 µM (active) in assay [1], 0.0105 µM (active) in assay [2], 28.2 nM (active) in assay [3] and 17.8 nM (active) in assay [4].

Regarding `C[C@@H]1O[C@@H](OC[C@H]2O[C@@H](Oc3c(-c4ccc(O)c(O)c4)oc4cc(O)cc(O)c4c3=O)[C@H](O)[C@@H](O)[C@@H]2O)[C@H](O)[C@H](O)[C@H]1O`, the Potency result in assay [1], in assay [2] and in assay [4] was “inactive” each time. In addition, in assay [3], the activity (max response) was 16.6%.

As for `CN1C(CCl)Nc2cc(Cl)c(S(N)(=O)=O)cc2S1(=O)=O` (stereo unspecified), the Potency result in assay [1], in assay [2] and in assay [4] was “inactive” throughout. The activity (max response) in assay [3] is -4.04%.

Turning to `Cc1ccc(C(C)OC(=O)C2(C)CCC(C(=O)O)C2(C)C)cc1` (stereo unspecified), the Potency result in assay [1], in assay [2] and in assay [4] was “inactive” each time. Further, the activity (max response) in assay [3] was 8.64%.

Regarding `CO[C@@]12[C@H](COC(N)=O)C3=C(C(=O)C(C)=C(N)C3=O)N1C[C@@H]1N[C@@H]12`, the Potency in assay [1] was 119 nM (active) and 118 nM (active); in assay [2], 0.0742 µM (active). In addition, the activity (max response) in assay [3] was 9.06% and -27.8%. Also, the Potency entry in assay [4] was “inactive”.
